High-throughput results (PubChem)
PrP 5UTR inh = inhibition of PrP 5' UTR reporter expression; AID 488862, 2010; hit rate 0.35% among 340,000; cell-based PrP 5' UTR mRNA reporter, plate reader; inhibition, % (test concentration not listed); in the data active = inhibition above about 52%; also: 0 = median of the neutral control wells
TcdB GH inh = TcdB glycohydrolase inhibitors, primary screen, biochemical, single point, plate reader. Toxin B (Clostridioides difficile), P18177. TcdB glycohydrolase enzymatic assay. inhibition, % at 9.99 µM. hit rate 0.24% among 350,000. AID 652162, 2013; in the data active = inhibition above about 10%
Mtb BioA inh = M. tuberculosis BioA enzyme inhibitors, primary screen, biochemical, plate reader, single point, HTS; 7,8-diaminopelargonic acid synthase BioA (Mycobacterium tuberculosis); purified M. tuberculosis BioA enzyme; inhibition, % at 9.99 µM; hit rate 0.096% among 360,000; in the data active = inhibition above about 40%; inconclusive = no clear call, values can overlap the other calls
FadD28 FP inh = inhibitors of FadD28 bisubstrate probe binding, primary screen, biochemical, fluorescence polarization, single point. Mycobacterium tuberculosis FadD28 fatty-acid-AMP ligase. inhibition, % at 12.5 µM. hit rate 0.22% among 360,000; in the data active = inhibition above about 8.5%, passing the limit was not always enough; inconclusive = no clear call, values can overlap the other calls
PfHsp40 rescue = rescue of yeast from PfHsp40 toxicity, primary screen, S. cerevisiae, ATP luminescence; hit rate 0.68% among 340,000; growth rescue, % at 12.5 µM; AID 504582, 2011; S. cerevisiae expressing PfHsp40, growth rescue; in the data active = growth rescue above about 28%, passing the limit was not always enough; inconclusive = no clear call, values can overlap the other calls;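 also: yeast W303a lacking pdr1 and pdr3 grown in galactose medium; growth measured after three days at 30 °C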
Yp Topo-I inh = Yersinia pestis topoisomerase I inhibitors, primary screen, biochemical, cleavage product accumulation, plate reader, single point; AID 504884, 2011; hit rate 0.064% among 360,000; Y. pestis Topo-I cleavage product accumulation; activity, % at 10 µM; in the data active = activity above about 50%, passing the limit was not always enough; inconclusive = no clear call, values can overlap the other calls
* = called active by the depositor; ? = inconclusive; . = not tested or not shown. Compounds with a hit are over-represented: about 1.2% of the library has one in this group of screens.

SMILES	PrP 5UTR inh	TcdB GH inh	Mtb BioA inh	FadD28 FP inh	PfHsp40 rescue	Yp Topo-I inh
CC1C/C(=C/c2ccncc2)C(=O)/C(=C/c2ccncc2)C1 (stereo not given)	17.4	0.1	3.2	-2.5	50.5*	13.1
O=c1[nH]nc(Cc2ccc(-c3ccc(Cl)cc3)o2)c2ccccc12	-2.9	.	-1.7	-1.4	-0.4	68.4*
Cc1cc(O)c(C(C)C)cc1NC(=O)Nc1ccc([N+](=O)[O-])cc1	23.3	-0.7	.	-1.4	0.6	-2.1
Oc1ccc(Cc2ccc(Cl)cc2)c(O)c1	-10.2	10.2*	3.4	-8.6	0.3	-1.1
O=C(C[C@H]1C[C@H]2c3cc(NC(=O)c4ccc5c(c4)OCO5)ccc3O[C@H]2[C@H](CO)O1)NCc1cccc(F)c1	.	13.6*	-1.2	.	.	.
CCOC(=O)[C@@H]1[C@H]2COc3ccc(Br)cc3[C@@H]2N2C(=O)N(c3cccc(F)c3)C(=O)[C@]12C	-10.0	10.7*	-0.8	-2.4	-0.5	8.0
CCCSc1nc2cc(OC)c(OC)cc2c(=N)n1CCCN1CCOCC1	-35.0	0.7	.	-2.3	1.8	8.2
COc1ccc(S(=O)(=O)N(C(=O)c2ccncc2)c2ccc(OC(=O)c3ccncc3)cc2)cc1	-23.3	-0.6	0.9	-2.5	515.1*	-8.7
COC(=O)c1c(NC(=O)CSc2nnc(CNc3ccc(Cl)cc3)o2)sc(C)c1C	-6.9	.	0.3	-1.0	50.7*	1.3
Cc1ccc(-c2ccc3c(c2)O[C@@H](CN(C)CC2CCCC2)[C@H](C)CN([C@@H](C)CO)S3(=O)=O)cc1	.	0.4	-1.1	.	.	.
CCCCN1C(=O)/C(=C/C=C2\Oc3ccccc3N2CC)SC1=S	-23.0	0.0	-2.5	3.9	-2.0	-0.1
COc1ccc(CN(C)C[C@@H]2OCCCC[C@@H](C)Oc3ccc(NC(=O)Cc4ccccc4)cc3C(=O)N([C@H](C)CO)C[C@@H]2C)cc1	.	.	0.7	.	.	.
CCCCNc1c(-c2ccc(SC3CCCCC3)cc2)nc2ccccn12	-106.0	0.3	0.2	-1.6	18.7	0.2
Cn1c(=O)c2[nH]c(=S)n(Cc3ccccc3)c2n(C)c1=O	-3.9	49.6*	.	0.2	-2.6	2.1
COC(=O)c1sc2nc(SCc3ccccc3C)n(N)c(=O)c2c1C	-6.2	16.4*	.	-1.4	-0.8	-4.6
Cc1ccc(C)n1-c1sc2c(c1C(=O)O)CCCC2	-17.9	-1.3	.	4.2	0.8	2.7
CCC(=O)Nc1ccc(SC#N)cc1C	-10.1	0.6	.	-3.8	91.2*	-7.0
COc1cc(/C=C2\SC(=S)N(NS(=O)(=O)c3ccc(C)cc3)C2=O)ccc1O	-8.6	0.0	.	0.2	303.4*	7.2
Cc1noc(C)c1NC(=O)N(C)C[C@@H]1Oc2ccc(NS(=O)(=O)c3ccccc3)cc2CC(=O)N([C@H](C)CO)C[C@@H]1C	.	-0.3	.	.	.	.
CC(C)C[C@H]1CNC(=S)N1C[C@H]1CCCN1C[C@H](Cc1ccccc1)N1C[C@H](Cc2ccc(O)cc2)N(CC2CCCCC2)C1=S	.	0.2	13.2	-5.2	.	.
CCc1cccc2c(C(=O)Cn3nnc(-c4ccc(OC)c(OC)c4)n3)c[nH]c12	-12.7	.	-0.8	73.0*	-0.2	19.0
COCC(=O)N1[C@@H](C#N)[C@@H](c2ccccc2-c2ccccc2F)[C@@H]1CO	.	-0.6	.	.	.	.
CCCSc1nc2c([nH]1)c(=O)n(C)c(=S)n2C	-12.6	10.4*	.	-3.7	-0.9	-5.6
CCNC(=O)C[C@@H]1CC[C@H](NC(=O)C2CCOCC2)[C@@H](CO)O1	.	1.2	-0.5	.	.	.
C/C(=N/O)c1ccccn1	-0.6	-3.8	-1.2	0.8	-0.9	1.2
SMILES	PrP 5UTR inh	TcdB GH inh	Mtb BioA inh	FadD28 FP inh	PfHsp40 rescue	Yp Topo-I inh
O=C1NC(=O)/C(=C/c2cccc3ccccc23)S1	-7.4	1.1	1.7	-9.4	10.6	0.2
COc1ccc(N2C(=O)CC(SCc3ccc(Cl)cc3)C2=O)cc1 (stereo not given)	-24.3	-0.8	.	-4.5	70.4*	26.9
COc1ccc(NC(=O)NNC(=O)c2cc3ccccc3cc2O)cc1	-32.7	0.7	-1.8	-2.9	90.2*	9.6
O=Nc1c(O)n(Cc2ccc(Cl)cc2)c2ccccc12	-17.2	.	5.7	-3.0	12.3	26.8
CC(C)OC(=O)c1cccc(C(=O)O)n1	-18.1	11.5*	-0.3	-0.6	4.1	-2.6
CC(=NNC(=S)N1CCN(c2ccccn2)CC1)c1ccccn1	-15.0	0.6	.	-0.1	-0.1	7.9
Cc1ccc(Oc2c(CO)c(-c3ccccc3)nn2C)cc1	-20.8	12.0*	.	0.2	0.0	11.4
Cc1cc(C)cc(NC(=O)Nc2ccc3c(c2)C(=O)N(C)[C@H]2CC[C@@H](CC(=O)O)O[C@H]2CO3)c1	.	.	-3.1	.	.	.
O=C(Nc1cc(F)ccc1F)N[C@@H]1CC[C@@H](CCn2cc(C3CCCC3)nn2)O[C@H]1CO	.	-1.4	.	.	.	.
CCOC(=O)c1sc(N2C(=O)C(O)=C(C(=O)c3ccc(C)o3)C2c2ccc(OC)c(OC)c2)nc1C (stereo not given)	-15.6	-0.1	4.7	-5.3	42.3*	11.4
S=c1[nH]nc(Nc2cccc3ccccc23)s1	-4.4	3.0	4.0	-2.5	0.9	5.0
Cc1noc(C)c1NC(=O)N(C)C[C@@H]1Oc2ccc(NC(=O)C3CCCCC3)cc2C(=O)N([C@@H](C)CO)C[C@@H]1C	.	-0.2	6.4	.	.	.
Cc1cccc(NC(=O)CN2C(=O)N/C(=C\c3ccccc3OCc3ccc(C(=O)O)cc3)C2=O)c1	-18.6	2.3	-0.1	41.8*	-0.8	14.7
CC(C)(C)c1ccc(C(=O)Nc2sc3c(c2C(=O)O)CCC3)cc1	14.3	3.9	.	14.1*	1.7	-1.3
O=C(C[C@H]1C[C@H]2c3cc(NS(=O)(=O)c4ccc(F)cc4)ccc3O[C@H]2[C@@H](CO)O1)NCc1ccncc1	.	1.1	0.7	.	.	.
Cc1ccc(NC(=O)CSc2nsc(SCC(=O)Nc3ccc(C)cc3C)c2C#N)c(C)c1	-25.7	-1.2	.	-0.6	54.8*	6.8
COc1cc(Cl)cc(C(c2c(C(=O)O)[nH]c3ccccc23)c2c(C(=O)O)[nH]c3ccccc23)c1O	-8.5	-1.0	0.0	32.9*	5.2	-11.9
CCOC(=O)N1CCN(C(=O)c2ccc3c(=O)n(Cc4ccccc4)c(=S)[nH]c3c2)CC1	-12.9	.	-0.4	-3.8	2.7	1.8
OCCCNc1nc(-c2ccc(Cl)cc2)nnc1-c1ccc(Br)cc1	-21.3	.	.	-6.4	28.4*	9.8
CCCCCCCCCCCCCCCCn1cc[n+](C)c1	-24.3	3.3	.	48.8*	2.9	-16.8
O=C(CC(c1ccccc1)c1ccccc1)Nc1ccc(O)cc1	-57.1	13.4*	-1.7	-0.7	-0.3	-2.1
Cc1ccc(C(=O)/C=C/c2ccccc2[N+](=O)[O-])cc1	-43.2	0.7	.	-2.9	1.6	7.1
COc1cc2c(c(OC)c1OC)-c1ccc(OC)c(=O)cc1C(NC(C)=O)CC2 (stereo not given)	63.4*	0.7	-0.5	-3.5	-1.4	-5.3
COc1cccc(/C=C/C(=O)OCC(=O)c2c[nH]c3ccccc23)c1	-12.8	1.0	-2.7	-1.3	1.4	-5.8
